Test results from PubChem BioAssay AID590 (National Center for Advancing Translational Sciences (NCATS), 2007).
In all, about 59,000 compounds went through this assay and about 6,500 (11%) were called active. Inconclusive results (about 15%) are left out. No stated cut-off is given here; in the data, active means max dye-equivalent concentration above about 10 nM; inconclusive means mostly about 1.1 nM to 9.6 nM; inactive means weaker than that. The sample as a whole holds a higher share of actives than the screen did. Some structures have more than one record in an assay (separate samples or runs), and their calls can disagree.

Test: qHTS Assay for Spectroscopic Profiling in A350 Spectral Region
Conditions: Compound autofluorescence, 340/450 nm, Alexa 350 dye-equivalents; active compounds read high
With O=C(c1csnn1)N1CCC2(CCN(Cc3nccs3)CC2)CC1 the max dye-equivalent concentration was “inactive”. With CC1(C)Cc2cccc(OCC(=O)Nc3nccs3)c2O1 the max dye-equivalent concentration was “inactive”. With Cc1ccc(S(=O)(=O)c2c(N)n(C)c3nc4ccccc4nc23)cc1 the max dye-equivalent concentration was 3600 nM (active). With CCC(=O)Nc1ccc(C(=O)Nc2ccc3c(c2)C(=O)N(CC2CCCO2)C3=O)cc1 (centres undefined) the max dye-equivalent concentration was 150 nM (active). In the case of CC(=O)c1c(N2CCOCC2)nc(=S)n(-c2cc(C)ccc2C)c1C, the max dye-equivalent concentration is reported as “inactive”. In the case of COc1ccc(OC)c(CNC(=O)C2CCCN(c3nc4ccccc4o3)C2)c1 (centres undefined), the max dye-equivalent concentration is reported as “inactive”. For O=C(O)/C(=C/c1c(C(=O)O)[nH]c2cc(Cl)cc(Cl)c12)c1ccccc1, the max dye-equivalent concentration was “inactive”. With COc1cccc(NS(=O)(=O)c2ccc3[nH]cc(C(=O)NCCCOC(C)C)c(=O)c3c2)c1 the max dye-equivalent concentration was “inactive”. In the case of CC1(C)CC(=O)c2sc(N)nc2C1, the max dye-equivalent concentration is reported as “inactive”. In the case of COC(=O)c1ccc(Oc2nc(Nc3ccc(F)cc3)nc(N3CCCC3)n2)cc1, the max dye-equivalent concentration is reported as “inactive”. With COC(=O)COc1ccc(S(=O)(=O)N2CCOCC2)cc1 the max dye-equivalent concentration was “inactive”. For COc1ccccc1C(=O)NCCn1cc(SCC(=O)NCc2ccco2)c2ccccc21, the max dye-equivalent concentration was “inactive”. In the case of CN(Cc1ccco1)c1cc(-c2ccccc2C(F)(F)F)ncn1, the max dye-equivalent concentration is reported as “inactive”. With COc1ccc(OCc2cccc(C(=O)N3CCCC3)c2)cc1 the max dye-equivalent concentration was 18 nM (active). With CCOC(=O)C1CCN(C(=O)CSc2cc(=O)n(C)c3ccccc23)CC1 the max dye-equivalent concentration was “inactive”. With CN1CCN(C(=O)C2C3C=CC(C3)C2C(=O)O)CC1 (centres undefined) the max dye-equivalent concentration was “inactive”. For CC(C(=O)Nc1ccccc1-c1ccccc1)N1CCOCC1 (centres undefined), the max dye-equivalent concentration was “inactive”. With C[C@@H]1C[C@H]2[C@@H]3C[C@H](F)C4=CC(=O)C=C[C@@]4(C)[C@]3(F)[C@H](O)C[C@]2(C)[C@@]1(O)C(=O)CO the max dye-equivalent concentration was “inactive”. In the case of CCOC(=O)CSc1nnc(-c2ccncc2)o1, the max dye-equivalent concentration is reported as “inactive”. In the case of O=c1[nH]c(CSc2ncc(-c3ccc(F)cc3)n2Cc2ccco2)nc2ccccc12, the max dye-equivalent concentration is reported as “inactive”. With COC(=O)c1ccc(C2C3=C(Nc4nnnn42)c2ccccc2OC3)cc1 (centres undefined) the max dye-equivalent concentration was 74 nM (active). In the case of CC(C)C[C@H](NC(=O)[C@@H]1O[C@H]1C(=O)O)C(=O)NCCCCN=C(N)N, the max dye-equivalent concentration is reported as “inactive”. In the case of Oc1c(CN2CCOCC2)ccc(CN2CCOCC2)c1O, the max dye-equivalent concentration is reported as “inactive”. In the case of COc1ccccc1N1CCN(C(=O)c2cc(-c3ccc(Cl)c(Cl)c3)on2)CC1, the max dye-equivalent concentration is reported as “inactive”. For CN1CCN(c2ncc3nc(-c4ccc(Cl)cc4)c(=O)n(-c4ccccc4)c3n2)CC1, the max dye-equivalent concentration was 53 nM (active). With CCN(CC)c1ccc(C(=O)OCC(=O)c2ccco2)cc1 the max dye-equivalent concentration was “inactive”. For CCOC(=O)c1cc(-c2nnc(-c3cc(OC)c(OC)c(OC)c3)o2)c(C)nc1C, the max dye-equivalent concentration was 18 nM (active). In the case of Cc1ccc(S(=O)(=O)N2CCOCC2)cc1C(=O)NCc1ccc(F)cc1, the max dye-equivalent concentration is reported as “inactive”. With CCNC(=O)c1c(O)c2cccc3c2n(c1=O)CC3 the max dye-equivalent concentration was 22 nM (active). In the case of Nc1ncc(-c2cc3ccccc3oc2=O)s1, the max dye-equivalent concentration is reported as “inactive”. In the case of Cn1c(CCN2CCCCCC2)nc2cc(NC(=O)Nc3ccccc3)ccc21, the max dye-equivalent concentration is reported as “inactive”. In the case of Cc1cc(=O)cc(C)[nH]1, the max dye-equivalent concentration is reported as “inactive”. For Cc1cccc(NC(=O)CSc2nc3c(c(=O)[nH]2)CCC3)c1C, the max dye-equivalent concentration was “inactive”. For COc1ccc(N2C(=O)CCC(C(=O)Nc3ccccn3)C2c2ccc(OC)c(OC)c2)cc1 (centres undefined), the max dye-equivalent concentration was “inactive”. In the case of CCn1nnc(NC(=O)c2c(OC)cccc2OC)n1, the max dye-equivalent concentration is reported as “inactive”. In the case of O=C(Cn1nnc2ccccc2c1=O)Nc1cc(C(F)(F)F)ccc1N1CCOCC1, the max dye-equivalent concentration is reported as “inactive”. With COc1ccccc1CNc1ncncc1-c1cccnc1 the max dye-equivalent concentration was “inactive”. For Nc1ccc2c3c(cccc13)C(=O)NC2=O, the max dye-equivalent concentration was “inactive”. In the case of O=C(O)Cc1ccc(-c2ccccc2)cc1, the max dye-equivalent concentration is reported as 47 nM (active) and the outcome is reported as “inactive”. With CCOC(=O)c1[nH]c2ccc(C)cc2c1N=C(C)N(C)C the max dye-equivalent concentration was 29 nM (active). With COc1ccccc1-c1nc(N2CCN(C)CC2)c2ccccc2n1 the max dye-equivalent concentration was “inactive”. With COCCCNC(=O)C1CC(=O)N(c2ccc(C)cc2)C1 (centres undefined) the max dye-equivalent concentration was “inactive”. For COCCn1c(=O)c(-c2ccc(OC)cc2)nc2cnc(Oc3cccc(Cl)c3)nc21, the max dye-equivalent concentration was 13 nM (active). With COc1ccc(Oc2ncc3nc(C)c(=O)n(-c4ccccc4)c3n2)cc1 the max dye-equivalent concentration was “inactive”. In the case of C=CCn1c(C)cc(C(=O)CN2C(=O)c3ccccc3C2=O)c1C, the max dye-equivalent concentration is reported as “inactive”. In the case of FC(F)(F)c1ccccc1-c1nc(-n2ccnc2)c2ccccc2n1, the max dye-equivalent concentration is reported as “inactive”. For O=C(CN1CCN(c2ccc(F)cc2)CC1)Nc1cccc(C(F)(F)F)c1, the max dye-equivalent concentration was “inactive”. In the case of CCc1nc2ccccc2n(CCOCCOCCn2c(=O)c(CC)nc3ccccc32)c1=O, the max dye-equivalent concentration is reported as 45 nM (active). With O=S(=O)(c1ccc(Sc2nnc3ccccn23)nc1)N1CCOCC1 the max dye-equivalent concentration was “inactive”. With Cc1ccc2nc(S(=O)(=O)O)[nH]c2c1 the max dye-equivalent concentration was “inactive”. For C#CCNc1nc(C(C)C)nc2c1nnn2Cc1ccccc1F, the max dye-equivalent concentration was “inactive”. For CCOc1ccccc1C(=O)NCc1ccco1, the max dye-equivalent concentration was “inactive”. In the case of Cc1cccc(NC(=O)CSc2nnc(CCCCCNC(=O)OC(C)(C)C)o2)c1C, the max dye-equivalent concentration is reported as “inactive”. In the case of O=C(Nc1cc(N2CCOCC2)ncn1)NC1(C(F)(F)F)Oc2ccc(Cl)cc2O1 (centres undefined), the max dye-equivalent concentration is reported as “inactive”. With Cc1ccc2[nH]c3c(c2c1)CN(C(=O)CN1CCN(c2ccccc2)CC1)CC3 the max dye-equivalent concentration was “inactive”. For CCOC(=O)c1cc(C)sc1NC(=O)C1CCC1, the max dye-equivalent concentration was “inactive”. In the case of CCCNS(=O)(=O)c1ccc(CCC(=O)NCc2cccnc2)cc1, the max dye-equivalent concentration is reported as “inactive”. With Cn1c(=O)c2[nH]c(NCC3CCCO3)nc2n(-c2ccccc2)c1=O (centres undefined) the max dye-equivalent concentration was 11 nM (active). For O=C(c1cc(C(F)(F)F)cc(C(F)(F)F)c1)N1CCC2(CCCN(c3ccccn3)C2)CC1, the max dye-equivalent concentration was “inactive”. For CC(CCO)Nc1nc2c([nH]1)c(=O)n(C)c(=O)n2C (centres undefined), the max dye-equivalent concentration was “inactive”. For c1ccc(CCN2CCN=C2Cc2ccccc2)cc1, the max dye-equivalent concentration was “inactive”. For Cc1cc(C)cc(OCc2nnc(SCC(=O)OC3CCCCC3)o2)c1, the max dye-equivalent concentration was “inactive”. In the case of CC(C)c1nnc(NC(=O)C2CCCN2S(=O)(=O)c2ccc(Cl)cc2)s1 (centres undefined), the max dye-equivalent concentration is reported as “inactive”. With CC1(C)CC(CCC(=O)Nc2ccccc2Cl)C(=O)O1 (centres undefined) the max dye-equivalent concentration was “inactive”. For COc1ccc(N2CCN(C3CC(=O)N(c4ccc5c(c4)OCCO5)C3=O)CC2)cc1 (centres undefined), the max dye-equivalent concentration was “inactive”. For COc1ccc(C2=CC(c3cccc(OC)c3)n3nnnc3N2)cc1 (centres undefined), the max dye-equivalent concentration was 15 nM (active). In the case of CCN(CC)S(=O)(=O)c1ccc(NC(=O)CN(c2cccc(F)c2)S(C)(=O)=O)cc1, the max dye-equivalent concentration is reported as “inactive”. In the case of CCC(CC)C(=O)Nc1cc(C(=O)OC)cc(C(=O)OC)c1, the max dye-equivalent concentration is reported as “inactive”. For CCN(CC)C(=O)CSc1nnc(-c2cnccn2)n1-c1ccc(C)cc1, the max dye-equivalent concentration was “inactive”. In the case of COC(=O)[C@@H]1[C@H]2C[C@H]3c4[nH]c5cc(OC)ccc5c4CCN3C[C@@H]2C[C@@H](OC(=O)c2cc(OC)c(OC)c(OC)c2)[C@@H]1OC, the max dye-equivalent concentration is reported as “inactive”. In the case of CCCCn1c(SCC(=O)NCCc2ccc(OC)c(OC)c2)nc2c1c(=O)n(C)c(=O)n2C, the max dye-equivalent concentration is reported as “inactive”. In the case of CC(C)Cn1c(N)c(C(=O)NCc2cccs2)c2nc3ccccc3nc21, the max dye-equivalent concentration is reported as 350 nM (active). With CC(=O)N1CCN(C(=O)Nc2cccc(C(F)(F)F)c2)CC1 the max dye-equivalent concentration was “inactive”. For O=C(Nc1cccc(C(=O)N2CCCC2)c1)c1ccccc1, the max dye-equivalent concentration was “inactive”. For O=C(Nc1c(Cl)cccc1Cl)C1CCC1, the max dye-equivalent concentration was “inactive”. In the case of CCOC(=O)c1cc(NC(=O)c2cccnc2)cc(C(=O)OCC)c1, the max dye-equivalent concentration is reported as “inactive”. In the case of N=c1c2c3c(sc2ncn1N)CCCCC3, the max dye-equivalent concentration is reported as “inactive”. With S=c1[nH]nc(SCc2ccccc2Cl)c2[nH]cnc12 the max dye-equivalent concentration was “inactive”. In the case of O=C(N1CCOCC1)N(Cc1ccccc1)c1ccccn1, the max dye-equivalent concentration is reported as “inactive”. With Cc1nc2nc(SCC(=O)NCc3ccco3)nn2c(C)c1Cc1ccccc1 the max dye-equivalent concentration was “inactive”. For C=CCn1c(C2CC(=O)N(c3ccc(C)cc3)C2)nc2ccccc21 (centres undefined), the max dye-equivalent concentration was “inactive”. In the case of O=C(Cn1nnc(-c2ccccc2)n1)NCc1ccc2c(c1)OCO2, the max dye-equivalent concentration is reported as “inactive”. In the case of COc1ccccc1Cc1nc(-c2ccc(C)cc2)no1, the max dye-equivalent concentration is reported as 17 nM (active). With CCOc1ccc(NC(=O)CC2NCCNC2=O)cc1 (centres undefined) the max dye-equivalent concentration was “inactive”. With COc1cc(C2C3C(=O)N(c4ccccc4)C(=O)C3ON2c2ccccc2)ccc1O (centres undefined) the max dye-equivalent concentration was “inactive”. For O=C(Cn1c(=O)n(Cc2ccco2)c(=O)c2ccccc21)NCC1CCCO1 (centres undefined), the max dye-equivalent concentration was “inactive”. With Fc1ccccc1OCCSc1nc2ccccc2o1 the max dye-equivalent concentration was “inactive”. With O=C(COc1ncnc2ccccc12)NC(=O)NCc1ccccc1 the max dye-equivalent concentration was “inactive”. In the case of Nc1nc(N)c2[nH]c(CNc3ccc(C(=O)O)cc3)nc2n1, the max dye-equivalent concentration is reported as “inactive”. In the case of NC(=O)CSc1oc(-c2cccs2)nc1S(=O)(=O)c1ccccc1, the max dye-equivalent concentration is reported as “inactive”. In the case of COc1ccc(NC(=O)CN(C)S(=O)(=O)c2ccccc2)cc1OC, the max dye-equivalent concentration is reported as “inactive”. With CN1C(=O)c2ccc(NC(=O)c3c(F)c(F)c(F)c(F)c3F)cc2C1=O the max dye-equivalent concentration was 110 nM (active). For N#CC1=C(N)C(C#N)(C#N)[C@H](c2ccsc2)[C@H]2COCC=C12, the max dye-equivalent concentration was 17 nM (active). With CC(N)=NCc1cccc(CN)c1 the max dye-equivalent concentration was “inactive”. For CC(=O)Nc1cccc(-c2cnc3ccccc3n2)c1, the max dye-equivalent concentration was “inactive”. With CCOC(=O)CCc1c(C)c(C#N)c2[nH]c3ccccc3n2c1=O the max dye-equivalent concentration was 5400 nM (active). For Cc1cccc(Cn2c(N3CCN(c4ccccc4)CC3)nc3c2c(=O)n(C)c(=O)n3C)c1, the max dye-equivalent concentration was “inactive”. With CCCCOC(=O)c1[nH]c(C)c(C(=O)OC)c1C the max dye-equivalent concentration was 450 nM (active). For CCOC(=O)COc1ccc(Cl)cc1C1NC(=O)NC(C)=C1C(C)=O (centres undefined), the max dye-equivalent concentration was “inactive”. For CS(=O)(=O)N(CC(=O)N1CCN(Cc2ccc3c(c2)OCO3)CC1)c1ccc2c(c1)OCO2, the max dye-equivalent concentration was “inactive”. With COc1ccc(Cc2nnnn2CC(=O)O)cc1 the max dye-equivalent concentration was “inactive”. With c1coc(CNc2ncnc3ccccc23)c1 the max dye-equivalent concentration was “inactive”. In the case of CSCCC(NC(N)=O)C(=O)N(C)CC(=O)Nc1ccc(C)cc1 (centres undefined), the max dye-equivalent concentration is reported as “inactive”. For CS(=O)(=O)Nc1cccc(-c2cncnc2Nc2ccccc2)c1, the max dye-equivalent concentration was “inactive”. With CC(=O)N1CCN(C(=O)c2cccc(S(=O)(=O)Nc3ccc(C)cc3)c2)CC1 the max dye-equivalent concentration was “inactive”. With CNC(=O)CSc1nnnn1-c1ccc(C)cc1C the max dye-equivalent concentration was “inactive”. In the case of CN(C)CC/C=C1\c2ccccc2CSc2ccccc21, the max dye-equivalent concentration is reported as “inactive”. With CC(=O)OCC(=O)[C@@]1(O)CC[C@@H]2[C@H]3CCC4=CC(=O)C=C[C@]4(C)[C@]3(F)[C@@H](O)C[C@@]21C the max dye-equivalent concentration was “inactive”.
